Test results published in publication PMC5540273 (PLoS ONE, 2017).

Columns and labels:
Conditions in all cases: concentration: 1 μM, replicates: in singlicate; n = 1
EPHA4 = tested on: EPHA4
EPHA5 = tested on: EPHA5
EPHA6 = tested on: EPHA6
EPHA7 = tested on: EPHA7
EPHA8 = tested on: EPHA8
EPHB1 = tested on: EPHB1
EPHB2 = tested on: EPHB2
EPHB3 = tested on: EPHB3
EPHB4 = tested on: EPHB4
EPHB6 = tested on: EPHB6
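Also: KINOMEscan kinase panel screen.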

SMILES	%Inh (EPHA4)	%Inh (EPHA5)	%Inh (EPHA6)	%Inh (EPHA7)	%Inh (EPHA8)	%Inh (EPHB1)	%Inh (EPHB2)	%Inh (EPHB3)	%Inh (EPHB4)	%Inh (EPHB6)
CC1=C(C(=O)Nc2cc3cn[nH]c3cc2F)C(c2ccc(C(F)(F)F)cc2)CC(=O)N1 (centres unmarked) [GSK429286]	4%	0%	12%	11%	23%	3%	10%	21%	10%	17%
Clc1cc(Cl)cc(Nc2ccnc(Nc3cc(Cl)cc(Cl)c3)n2)c1 [GSK175726]	8%	0%	13%	8%	17%	1%	19%	10%	28%	19%
Cn1ccc2ncnc(Oc3cccc(C(=O)Nc4ccccc4)c3)c21	4%	16%	0%	0%	0%	0%	0%	0%	9%	0%
COc1cc(Nc2nccc(N3CCC(NC(=O)Nc4cc(C)ccc4C)C3)n2)cc(OC)c1OC (centres unmarked) [GSK1379762]	26%	0%	18%	25%	33%	12%	0%	16%	4%	89%
Cc1cccc(-c2nc(C)cc(Nc3ccncc3)n2)n1 [GSK257997]	2%	0%	2%	7%	8%	23%	0%	5%	5%	0%
COc1ccc(Nc2nccc(NCCNC(=O)Nc3ccccc3F)n2)cc1 [GSK1379901]	14%	0%	6%	7%	25%	0%	0%	27%	32%	4%
Cc1cccc(-c2nc(-c3ccc(S(C)(=O)=O)cc3)sc2-c2ccnc(NCCc3ccccc3)c2)c1	0%	0%	15%	0%	0%	0%	10%	0%	0%	0%
Fc1cccc(COc2nnc(-c3ccc4c(c3)CCO4)o2)c1	0%	0%	11%	14%	16%	20%	0%	20%	16%	0%
Cc1cccc(-c2nc(Nc3ccncc3)c3ccccc3n2)n1 [GW855857]	18%	0%	0%	0%	7%	3%	16%	11%	26%	0%
Cc1ccc(-c2cc(-c3c[nH]nc3-c3ccccn3)ccn2)cc1 [GW684088]	7%	0%	8%	10%	15%	9%	0%	9%	20%	7%
COc1ccccc1CNC(=O)c1cc(C(=O)c2ccccc2C)c[nH]1 [GSK364507]	5%	0%	0%	8%	19%	25%	0%	6%	20%	11%
NC(=O)c1nnc2ccccc2c1N	1%	10%	0%	0%	0%	0%	13%	0%	19%	9%
Cc1cccc(-c2nc(Nc3ccc4[nH]ncc4c3)c3ccccc3n2)n1 [GW857175]	0%	0%	0%	0%	0%	11%	0%	0%	0%	43%
Nc1ncnc2[nH]c(-c3ccccc3)nc12 [AH5015]	23%	0%	8%	29%	25%	0%	8%	16%	19%	25%
O=C1NC(=O)C(N2CCc3ccccc32)=C1c1ccccc1Cl [SB-373598]	24%	0%	18%	18%	36%	9%	0%	14%	20%	31%
O=C(Nc1n[nH]c2nc(-c3nccs3)c(Br)cc12)C1CCCC1 [SB-742609]	25%	0%	20%	10%	14%	0%	0%	26%	10%	46%
C[C@@H]1CCCCN1c1cc(-c2ccc3c(N)n[nH]c3c2)nc(N)n1 [GSK2258759]	2%	0%	1%	0%	3%	12%	0%	7%	15%	14%
COC(=O)c1c(-c2ccccc2)c2cc(C(=O)O)ccc2c(=O)n1Cc1ccccc1	0%	0%	0%	0%	0%	6%	12%	0%	0%	0%

SMILES	%Inh (EPHA4)	%Inh (EPHA5)	%Inh (EPHA6)	%Inh (EPHA7)	%Inh (EPHA8)	%Inh (EPHB1)	%Inh (EPHB2)	%Inh (EPHB3)	%Inh (EPHB4)	%Inh (EPHB6)
Cc1cc(N2Cc3ccccc3C2)nc(Nc2ccc(S(=O)(=O)N3CCOCC3)cc2)n1.Cl [GSK1669917]	0%	0%	0%	0%	7%	0%	0%	0%	6%	10%
Cc1cc(-c2ccc3c(c2)CC[C@@H](N[C@@H](C)c2ccccc2)C3)cnc1N.Cl [GW412617]	13%	1%	10%	0%	8%	9%	0%	9%	11%	48%
Cc1nnc(-c2ccc3occ(-c4ccc(S(C)=O)cc4)c3c2)[nH]1 (centres unmarked)	24%	10%	34%	7%	6%	0%	16%	17%	16%	13%
COc1cc2ncnc(Nc3ccc4nc(-c5ccccc5)[nH]c4c3)c2cc1OC.Cl [GW282450]	0%	0%	0%	0%	0%	38%	1%	3%	22%	18%
Fc1cc(Cl)ccc1Nc1ccnc2cc(I)ccc12 [GW551191]	13%	0%	34%	6%	44%	32%	25%	17%	15%	53%
COc1ccc2nc(-c3cccc(C)n3)nc(Nc3ccncc3)c2c1 [GSK204919]	23%	0%	18%	0%	9%	6%	0%	14%	15%	0%
COc1ccc(CNC(=O)NC2CCN(c3ccnc(Nc4cc(OC)c(OC)c(OC)c4)n3)C2)cc1 (centres unmarked) [GSK1379748]	3%	0%	0%	0%	8%	20%	0%	0%	0%	91.8%
COc1ccccc1-c1ccc2c(NC(=O)C3CC3)n[nH]c2n1 [SB-711239]	13%	0%	9%	4%	9%	0%	11%	15%	14%	6%
Fc1cc(Cl)ccc1Nc1ccnc2cc(-c3ccc(CN4CCCCC4)o3)ccc12 [GW560116]	0%	0%	24%	0%	30%	12%	10%	0%	12%	51%
CCn1c(-c2cccnc2O)nc2cnccc21 [SB-736715]	0%	0%	0%	0%	0%	0%	6%	0%	0%	0%
COc1ccc(Nc2nccc(-c3cccc(NC(=O)c4cc5cc(F)ccc5[nH]4)c3)n2)cc1 [GSK1229782]	6%	0%	11%	10%	26%	32%	14%	25%	32%	25%
O=C(Nc1ccc2c(c1)OCO2)NC1CCN(c2ccnc(Nc3ccc(F)cc3)n2)C1 (centres unmarked) [GSK1379724]	6%	0%	8%	0%	9%	0%	5%	16%	11%	35%
O=S(=O)(c1ccc(-c2ccnc3[nH]ccc23)cc1)N1CCCC1 [GSK846226]	0%	0%	0%	3%	4%	3%	0%	14%	4%	9%
COc1cc2nccc(Nc3ccc(NC(=O)c4ccc(C)cc4)c(O)c3)c2cc1OC.Cl [GW440132]	0%	0%	3%	2%	5%	6%	0%	12%	10%	19%
Cc1c(O)cccc1Nc1ccnc2ccc(C(F)(F)F)cc12.Cl [GW466413]	0%	0%	14%	0%	8%	9%	0%	54%	20%	0%
CCn1c(-c2ccccn2)nc2cnccc21 [SB-736398]	23%	0%	7%	0%	5%	0%	0%	12%	35%	0%
Cl.NC(=O)c1cccc(Nc2nccc(Nc3ccc(Oc4cccc(Cl)c4)c(Cl)c3)n2)c1 [GW659008]	3%	0%	0%	3%	19%	0%	0%	0%	16%	68%
